# Assay outcomes (PubChem BioAssay)
# esBAF inh: inhibitors of esBAF chromatin remodeling in mouse ES cells; Bmi1-luciferase knock-in reporter, 24 h; 100% = twice the neutral-well signal; reporter increase, % at 12.5 µM; 350,000 tested, 2% active; in the data active means activation above about 40%; inconclusive means no clear call, values can overlap the other calls;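 further: 0% = median of the plate's neutral control wells and 100% = double that signal; a rise in the Bmi1 reporter signal indicates esBAF inhibition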
# MITF act: increases MITF-driven TRPM1 promoter luciferase signal. 300,000 tested, 0.75% active. SK-MEL-5 TRPM1-promoter luciferase, 24 h; % of positive control, neutral wells = 0. activation, % at 12.5 µM. AID 588334;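 active means mean activation of at least 80% with every replicate also reaching 80%; inconclusive means mean reaches 80% but some replicate falls short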;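 further: 0% = neutral control wells and 100% = parthenolide positive control wells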
# HSF1 inh: HSF1 inhibition. NIH3T3-HGL HSE-luciferase, MG132-induced, luminescence 8 h; hits give low values. 300,000 tested, 0.77% active. AID 2098. activity change, negative = inhibition, % at 7.5 µM (by protocol);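 active means more than half of replicate wells show activity change below -50%, luminescence cut by over half; inconclusive means some wells, but at most half, below -50%; inactive means no replicate well below -50%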;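 further: luciferase reports HSF-1 transcriptional activity via heat shock element; 0% = median of DMSO wells and -100% = zero luminescence signal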
# HSF1 activator: increases HSF-1 driven luciferase reporter signal. NIH3T3-HGL HSF-1 luciferase reporter, MG132, 8 h; 100% = twice DMSO control signal. activation, % at 9 µM. 300,000 tested, 1.7% active. AID 504408;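 active means mean replicate activation of at least 50% with a set share of replicates each reaching 50%; inconclusive means only one of those two conditions met; inactive means mean below 50% and too few replicates reaching it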;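 further: 0% = median of the neutral control wells and 100% = twice that signal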
# Wnt act: Wnt/beta-catenin pathway activation; Wnt/beta-catenin reporter cell assay, activator, plate reader; activation, % at 9.35 µM; 300,000 tested, 1.2% active; AID 743398; in the data active means activation above about 30%, passing the limit was not always enough; inconclusive means no clear call, values can overlap the other calls;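 further: 0% = neutral control wells and 100% = positive control wells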
# Active calls of the source: *; ? = inconclusive; nt = no result shown. Shown are actives, neighbours in structure and some others; about 3.8% of the full set was active somewhere.
SMILES,esBAF inh,MITF act,HSF1 inh,HSF1 activator,Wnt act
Nc1nc(SCc2ccccc2)ns1,49.7*,35.2,8.6,20.3,nt
O=C(CSc1ncnc2sccc12)N1CCCCC1,72.2*,72.9,nt,nt,9.5
CCOc1ccc(NC(=O)Cn2ncc3ccccc32)cc1,50.7*,72.9,8.4,14.2,17.5
CCCCCCc1ccc(-c2ncc(N)cn2)cc1,39.6,32.0,28.1,51.2*,nt
Cc1noc(C)c1NC(=O)N(C)C[C@H]1Oc2c(NS(=O)(=O)c3cn(C)cn3)cccc2C(=O)N([C@@H](C)CO)C[C@@H]1C,-1.1,nt,nt,nt,nt
CC(NC(=O)CCCN1C(=O)c2ccccc2C1=O)c1ccc2c(c1)CCCC2 (stereo not drawn),4.8,3.6,118.1,203.3*,nt
O=C(c1cc2cc(Cl)ccc2o1)N1CCCCCC1,65.0*,129.8*,nt,nt,-1.1
CN(C)c1ccc(Nc2ncnc3ccc(Br)cc23)cc1,-10.4,nt,-53.3*,-54.2,0.3
COc1ccccc1OCCNC(=O)c1ccc(Br)cc1,56.0*,37.7,32.8,?,13.2
Cc1cc([N+](=O)[O-])ccc1NC(=O)CCC(=O)N1CCCCC1,-5.3,0.2,-76.5*,-80.2,-0.3
COc1ccc(CCNC(=O)c2cc(-c3ccc(C)c(C)c3O)n[nH]2)cc1OC,8.8,16.1,8.0,14.1,nt
O=C(CN1CCCCC1)Nc1nc(-c2ccccc2)cs1,55.1*,36.1,8.7,10.8,9.3
CC(C)c1ccc(-c2csc(NC(=O)c3cccs3)c2C(=O)O)cc1,51.7*,6.3,5.6,4.9,11.7
Cc1nc(Cl)sc1C(=O)Nc1ccc(F)cc1,16.9,nt,nt,nt,-0.3
O=c1cc(-c2ccc(C(F)(F)F)cc2)oc2ccccc12,14.4,13.9,nt,nt,1.7
COc1ccc(S(=O)(=O)N[C@@H]2CC[C@@H](CCNC(=O)c3ccccc3F)O[C@@H]2CO)cc1,-2.5,nt,nt,nt,nt
OCCN(/C=N/c1nc(-c2ccc(Br)cc2)cs1)CCO,40.8*,57.7,10.4,30.6,-0.8
O=C(Nc1cccnc1Cl)c1cc2c(s1)-c1ccccc1OC2,46.0*,48.8,13.6,13.3,0.2
Cc1cc(C)c(C#N)c(SCc2nnc(-c3ccccc3)o2)n1,-65.2,-75.6,-85.4*,-87.8,-11.2
COc1ccc2c(CN3CCCCCCC3)cc(=O)oc2c1,48.5*,nt,nt,nt,1.2
O=C(Nc1nccs1)Oc1ccccc1,-5.0,-2.2,4.5,1.1,nt
CCOC(=O)C1=NN(c2ccc(Cl)cc2)C(=O)C1,nt,145.1*,14.5,12.8,64.8*
Cc1cc(Cl)ccc1C(=O)C1CCCN(C(=O)c2cnsn2)C1 (stereo not drawn),-8.7,2.0,16.0,50.9*,-1.0
COCC(=O)Nc1ccc2c(c1)[C@H]1C[C@@H](CC(=O)NCC3CC3)O[C@@H](CO)[C@H]1O2,-2.5,nt,nt,nt,nt
O=C(N[C@H]1CC[C@H](CCNC(=O)c2cnccn2)O[C@H]1CO)c1ccc2c(c1)OCO2,-5.2,nt,nt,nt,nt
SMILES,esBAF inh,MITF act,HSF1 inh,HSF1 activator,Wnt act
O=C1C(=C2SCCCS2)CC/C1=C\c1ccc(F)cc1,-37.9,-57.9,-74.8*,-78.5,nt
Cn1cnc(S(=O)(=O)N2CC[C@@H]3[C@@H](CO)Nc4ccc(-c5ccccc5)cc4[C@@H]32)c1,8.0,nt,nt,nt,nt
COc1ccc(CN(C)C[C@H]2OCCCC[C@@H](C)Oc3ccc(NC(=O)Nc4ccccc4)cc3C(=O)N([C@@H](C)CO)C[C@@H]2C)cc1,3.5,nt,nt,nt,nt
O=C(CN1CCOCC1)NCC[C@@H]1CC[C@@H](NC(=O)c2ccc3c(c2)OCO3)[C@@H](CO)O1,1.6,nt,nt,nt,nt
Cc1noc(C)c1NC(=O)NCC[C@@H]1CC[C@H](NC(=O)c2ccncc2)[C@H](CO)O1,0.9,nt,nt,nt,nt
CN(C)CC(=O)Nc1ccc2c(c1)[C@H]1C[C@@H](CC(=O)N3CCN(C)CC3)O[C@@H](CO)[C@H]1O2,2.7,nt,nt,nt,nt
N#C/C(=C\c1cccs1)C(=O)Nc1nccs1,119.2*,?,23.3,60.0*,56.0*
Nc1ccc(OCc2ccccc2)cc1,16.7,18.3,-4.5,-3.9,-4.4
C[C@H]1CN([C@@H](C)CO)S(=O)(=O)c2ccc(C#CC3CC3)cc2O[C@@H]1CN(C)Cc1ccncc1,-4.2,nt,nt,nt,nt
CCOc1cc(Br)c(COc2ccc(C)nc2[N+](=O)[O-])cc1OCC,-6.8,-6.4,-6.8,6.2,-0.5
COc1ccc(C2CC(c3cccs3)=NN2c2nc(-c3ccccc3)cs2)cc1OC (stereo not drawn),-1.4,-4.1,62.1,92.8*,10.2
CCOC(=O)c1ccc(N=c2sc(C(=O)OC)cc(=O)n2-c2ccc(C(=O)OCC)cc2)cc1,29.6,-28.2,68.9,105.4*,-5.1
COc1ccccc1NC(=O)c1ccc(-c2ccc(Br)cc2)o1,nt,2.7,2.5,5.9,nt
CC(C)(C)OC(=O)N/N=C\C=C\c1ccc2c(c1)OCO2,nt,119.0*,34.6,55.7*,55.5*
CC(=O)N/C(N)=N/c1nc2cc([N+](=O)[O-])ccc2o1,nt,nt,22.7,71.9*,27.6
CC(C)NC(=O)N(C)C[C@@H]1Oc2c(NC(=O)c3ccncc3)cccc2C(=O)N([C@H](C)CO)C[C@H]1C,-4.0,nt,nt,nt,nt
Cc1cccc(NC(=O)Nc2ccc(F)cc2)n1,?,45.3,12.3,9.0,11.7
CCOC(=O)c1ccc2[nH]c(C)cc(=O)c2c1,3.7,3.4,2.3,-7.4,nt
O=C(Nc1ccc2c(c1)[C@H]1C[C@@H](CC(=O)N3CCCCC3)O[C@H](CO)[C@H]1O2)C1CCOCC1,-1.5,nt,nt,nt,nt
CC(=O)Nc1ccccc1NC(=O)C/C(C)=N/NC(=O)c1ccccn1,nt,-1.9,6.8,42.4,nt
C#CCn1cnc2c(cnn2-c2ccc(C)c(C)c2)c1=O,65.6*,66.0,11.9,41.5,nt
C/C(=N\OC(=O)Nc1ccccc1)c1ccc(C)cc1,nt,100.7*,13.8,23.4,0.2
CN1[C@@H]2c3ccc(-c4ccc(F)cc4)c(=O)n3C[C@H]1[C@H](CO)[C@H]2C(=O)Nc1nccs1,2.7,nt,nt,nt,nt
O=C(c1ccc2nc(N3CCCCC3)sc2c1)N1CCN(c2ccccn2)CC1,16.1,nt,-6.6,3.0,-0.8
COC(=O)c1ccc(CSC2=NCCS2)cc1,nt,84.2*,22.2,18.6,nt
SMILES,esBAF inh,MITF act,HSF1 inh,HSF1 activator,Wnt act
COc1ccc(CN(C)C[C@@H]2Oc3ccc(NS(=O)(=O)c4cn(C)cn4)cc3C(=O)N([C@H](C)CO)C[C@@H]2C)cc1,2.5,nt,nt,nt,nt
COc1ccc(-c2cnc3c(c2)C(=O)N([C@H](C)CO)C[C@H](C)[C@H](CN(C)C(=O)C2CCCCC2)O3)cc1,-2.0,nt,nt,nt,nt
Cn1cc(C=O)c(-c2ccc3c(c2)OCCCO3)n1,29.4,48.8,41.5,89.1*,11.3
COc1ccccc1N(/N=C1\Sc2ccccc2C1=O)C(C)=O,nt,nt,-67.8*,-67.6,-3.4
COc1ccccc1C(=O)Nc1ccc2nc(SCC(=O)N(C)C)sc2c1,nt,13.2,-9.1,14.5,1.4
c1ccc2c(-n3cccn3)cccc2c1,71.2*,37.2,13.6,41.2,nt
